Experiment [1] has as its target Protein kinase C gamma type (Homo sapiens) (UniProt P05129). The conditions noted are these: at 1 µM.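 Also: each value is an averaged percent inhibition of the enzyme.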
Experiment [2] has as its target T1, Protein kinase C iota type (Homo sapiens) (UniProt P41743).
T1 sequence (whole entry): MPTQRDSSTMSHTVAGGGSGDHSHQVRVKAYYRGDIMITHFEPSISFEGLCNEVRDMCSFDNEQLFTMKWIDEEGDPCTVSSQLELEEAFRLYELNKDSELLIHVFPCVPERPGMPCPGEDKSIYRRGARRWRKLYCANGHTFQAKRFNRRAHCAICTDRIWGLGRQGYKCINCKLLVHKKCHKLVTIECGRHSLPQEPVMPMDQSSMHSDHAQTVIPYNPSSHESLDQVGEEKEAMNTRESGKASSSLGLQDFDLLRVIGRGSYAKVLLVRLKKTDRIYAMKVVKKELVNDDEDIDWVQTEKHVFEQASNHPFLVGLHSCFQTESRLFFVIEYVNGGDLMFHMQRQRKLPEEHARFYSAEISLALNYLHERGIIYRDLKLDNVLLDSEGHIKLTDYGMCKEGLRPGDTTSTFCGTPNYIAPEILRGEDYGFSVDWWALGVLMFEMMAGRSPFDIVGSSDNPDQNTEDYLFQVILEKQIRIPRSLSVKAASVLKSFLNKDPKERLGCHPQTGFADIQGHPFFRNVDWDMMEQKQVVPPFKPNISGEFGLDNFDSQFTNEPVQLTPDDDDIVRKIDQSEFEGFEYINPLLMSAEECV
As to conditions: at 0.1 µM.

In experiment [3] the target is T1, Protein kinase C iota type (Homo sapiens). As to conditions: at 1 µM.
The target of experiment [4] is Protein kinase C theta type (Homo sapiens) (UniProt Q04759). As to conditions: at 0.1 µM.
Protein kinase C theta type (Homo sapiens), sequence (Q04759 whole entry, looked up): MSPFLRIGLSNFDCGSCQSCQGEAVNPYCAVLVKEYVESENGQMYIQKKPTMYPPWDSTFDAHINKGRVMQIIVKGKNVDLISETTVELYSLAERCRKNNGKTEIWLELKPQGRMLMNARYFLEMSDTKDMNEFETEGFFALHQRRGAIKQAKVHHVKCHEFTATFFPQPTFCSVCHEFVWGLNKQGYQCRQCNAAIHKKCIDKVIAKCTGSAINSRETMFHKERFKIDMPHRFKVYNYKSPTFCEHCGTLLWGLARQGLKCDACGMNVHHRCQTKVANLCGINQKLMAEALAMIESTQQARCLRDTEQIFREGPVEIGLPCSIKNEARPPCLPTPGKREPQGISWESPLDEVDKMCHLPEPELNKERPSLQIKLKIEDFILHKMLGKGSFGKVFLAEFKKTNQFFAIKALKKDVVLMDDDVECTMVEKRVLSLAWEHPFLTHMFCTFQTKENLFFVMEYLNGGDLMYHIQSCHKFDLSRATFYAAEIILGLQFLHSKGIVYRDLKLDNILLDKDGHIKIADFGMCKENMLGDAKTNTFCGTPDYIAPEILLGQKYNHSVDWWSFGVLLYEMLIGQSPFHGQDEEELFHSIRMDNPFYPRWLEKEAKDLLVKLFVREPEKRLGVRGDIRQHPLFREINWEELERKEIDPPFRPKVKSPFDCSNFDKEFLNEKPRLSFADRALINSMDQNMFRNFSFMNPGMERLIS
For experiment [5] the target is unchanged. As to conditions: at 1 µM.
The target in experiment [6] is Protein kinase C beta type (Homo sapiens) (UniProt P05771). As to conditions: at 0.1 µM.
Protein kinase C beta type (Homo sapiens), sequence (P05771 2-671 limits assumed): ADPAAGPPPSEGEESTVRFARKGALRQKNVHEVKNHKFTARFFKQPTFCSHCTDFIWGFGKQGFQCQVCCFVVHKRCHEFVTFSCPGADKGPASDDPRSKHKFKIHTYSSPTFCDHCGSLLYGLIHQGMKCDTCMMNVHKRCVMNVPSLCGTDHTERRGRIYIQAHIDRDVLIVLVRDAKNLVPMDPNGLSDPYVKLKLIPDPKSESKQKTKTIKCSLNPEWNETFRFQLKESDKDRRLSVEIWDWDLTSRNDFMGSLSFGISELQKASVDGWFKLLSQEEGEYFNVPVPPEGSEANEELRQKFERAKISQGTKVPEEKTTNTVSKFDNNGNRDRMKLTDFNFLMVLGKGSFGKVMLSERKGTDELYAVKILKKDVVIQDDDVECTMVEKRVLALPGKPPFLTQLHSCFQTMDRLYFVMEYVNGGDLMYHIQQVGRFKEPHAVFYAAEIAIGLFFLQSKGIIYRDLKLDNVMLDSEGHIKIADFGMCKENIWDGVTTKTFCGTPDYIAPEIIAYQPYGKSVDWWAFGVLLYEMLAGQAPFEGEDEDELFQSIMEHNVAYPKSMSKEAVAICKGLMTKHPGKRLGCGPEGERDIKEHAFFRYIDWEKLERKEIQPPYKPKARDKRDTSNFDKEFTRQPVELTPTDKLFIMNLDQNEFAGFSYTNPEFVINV
Experiment [7] has the same target. As to conditions: at 1 µM.
The target in experiment [8] is T2, Serine/threonine-protein kinase D1 (Homo sapiens) (UniProt Q15139).
T2 sequence (whole entry): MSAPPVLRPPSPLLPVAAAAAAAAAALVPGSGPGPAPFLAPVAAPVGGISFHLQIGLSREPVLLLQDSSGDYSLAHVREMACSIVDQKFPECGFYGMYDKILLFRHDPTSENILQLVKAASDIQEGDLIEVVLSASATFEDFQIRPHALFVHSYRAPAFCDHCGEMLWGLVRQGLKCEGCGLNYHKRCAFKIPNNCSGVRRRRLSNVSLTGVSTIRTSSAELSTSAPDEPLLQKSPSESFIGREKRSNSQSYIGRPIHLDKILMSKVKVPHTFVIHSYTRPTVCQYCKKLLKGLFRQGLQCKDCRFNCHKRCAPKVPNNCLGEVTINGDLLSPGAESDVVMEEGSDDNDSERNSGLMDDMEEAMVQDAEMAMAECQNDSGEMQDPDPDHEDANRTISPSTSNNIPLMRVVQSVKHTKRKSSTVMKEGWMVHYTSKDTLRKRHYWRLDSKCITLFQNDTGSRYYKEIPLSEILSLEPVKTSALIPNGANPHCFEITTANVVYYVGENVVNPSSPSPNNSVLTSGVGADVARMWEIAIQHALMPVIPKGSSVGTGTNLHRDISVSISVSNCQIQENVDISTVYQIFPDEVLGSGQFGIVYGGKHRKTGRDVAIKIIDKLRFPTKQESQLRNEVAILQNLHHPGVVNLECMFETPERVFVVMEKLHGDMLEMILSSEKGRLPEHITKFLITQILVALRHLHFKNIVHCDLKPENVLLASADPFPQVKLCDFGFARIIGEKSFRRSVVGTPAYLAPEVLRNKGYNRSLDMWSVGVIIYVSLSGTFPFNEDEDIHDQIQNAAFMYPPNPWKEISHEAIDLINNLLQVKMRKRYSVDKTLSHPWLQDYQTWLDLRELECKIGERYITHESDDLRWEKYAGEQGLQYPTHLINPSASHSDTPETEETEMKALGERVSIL
The conditions noted are these: at 0.1 µM.

The target in experiment [9] is T2, Serine/threonine-protein kinase D1 (Homo sapiens). The conditions noted are these: at 1 µM.
Experiment [10] concerns the target T3, Serine/threonine-protein kinase D2 (Homo sapiens) (UniProt Q9BZL6).
T3 sequence (whole entry): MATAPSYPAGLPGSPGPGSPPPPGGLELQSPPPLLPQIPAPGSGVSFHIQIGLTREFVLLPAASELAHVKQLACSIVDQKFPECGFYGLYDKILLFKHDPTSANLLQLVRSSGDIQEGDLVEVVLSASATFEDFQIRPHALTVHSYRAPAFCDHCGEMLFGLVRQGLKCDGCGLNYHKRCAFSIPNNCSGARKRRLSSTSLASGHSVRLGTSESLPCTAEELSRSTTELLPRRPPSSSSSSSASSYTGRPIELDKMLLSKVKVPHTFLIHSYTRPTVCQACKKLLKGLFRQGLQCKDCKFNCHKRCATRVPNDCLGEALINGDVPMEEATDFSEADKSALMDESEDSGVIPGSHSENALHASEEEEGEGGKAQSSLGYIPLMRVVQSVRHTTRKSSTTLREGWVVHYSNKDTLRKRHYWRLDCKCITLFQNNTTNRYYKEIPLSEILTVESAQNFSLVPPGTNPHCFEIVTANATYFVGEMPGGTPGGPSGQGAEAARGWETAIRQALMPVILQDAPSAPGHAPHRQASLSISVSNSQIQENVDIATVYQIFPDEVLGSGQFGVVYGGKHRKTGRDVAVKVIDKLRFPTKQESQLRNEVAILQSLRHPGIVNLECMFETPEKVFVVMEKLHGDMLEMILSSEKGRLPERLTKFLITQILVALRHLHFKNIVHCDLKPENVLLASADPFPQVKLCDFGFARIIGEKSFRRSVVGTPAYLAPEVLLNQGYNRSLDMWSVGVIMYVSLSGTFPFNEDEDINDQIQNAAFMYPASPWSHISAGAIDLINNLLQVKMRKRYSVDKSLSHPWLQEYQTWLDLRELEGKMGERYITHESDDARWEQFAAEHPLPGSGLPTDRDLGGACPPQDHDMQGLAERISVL
As to conditions: at 0.1 µM.

For experiment [11], the target named is T3, Serine/threonine-protein kinase D2 (Homo sapiens). As to conditions: at 1 µM.
Experiment [12] has as its target T4, Serine/threonine-protein kinase D3 (Homo sapiens) (UniProt O94806).
T4 sequence (whole entry): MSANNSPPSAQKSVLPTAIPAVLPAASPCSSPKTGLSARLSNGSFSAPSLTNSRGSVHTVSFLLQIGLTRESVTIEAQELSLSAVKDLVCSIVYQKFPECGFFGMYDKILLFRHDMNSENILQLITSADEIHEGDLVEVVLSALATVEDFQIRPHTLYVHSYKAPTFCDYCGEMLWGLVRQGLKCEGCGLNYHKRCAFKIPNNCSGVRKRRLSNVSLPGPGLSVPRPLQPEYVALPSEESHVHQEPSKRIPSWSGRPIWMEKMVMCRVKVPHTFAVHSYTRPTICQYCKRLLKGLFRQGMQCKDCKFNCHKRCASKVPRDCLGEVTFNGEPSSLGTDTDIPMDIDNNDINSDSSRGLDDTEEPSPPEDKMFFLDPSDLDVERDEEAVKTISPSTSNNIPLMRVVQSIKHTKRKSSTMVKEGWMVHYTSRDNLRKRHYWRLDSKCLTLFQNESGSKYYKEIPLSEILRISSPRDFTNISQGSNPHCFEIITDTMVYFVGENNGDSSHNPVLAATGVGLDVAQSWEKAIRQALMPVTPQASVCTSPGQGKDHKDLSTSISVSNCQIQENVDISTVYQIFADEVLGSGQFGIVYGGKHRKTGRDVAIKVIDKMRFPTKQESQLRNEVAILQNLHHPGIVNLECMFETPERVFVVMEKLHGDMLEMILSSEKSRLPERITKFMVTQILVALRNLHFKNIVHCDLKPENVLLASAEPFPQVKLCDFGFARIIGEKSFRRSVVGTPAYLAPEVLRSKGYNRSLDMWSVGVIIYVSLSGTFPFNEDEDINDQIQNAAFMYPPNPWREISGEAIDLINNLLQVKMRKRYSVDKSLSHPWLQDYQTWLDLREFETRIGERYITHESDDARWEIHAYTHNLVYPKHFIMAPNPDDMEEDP
The conditions noted are these: at 0.1 µM.

Experiment [13] deals with T4, Serine/threonine-protein kinase D3 (Homo sapiens). As to conditions: at 1 µM.
Experiment [14] has as its target T5, cGMP-dependent protein kinase 1 (Homo sapiens) (UniProt Q13976).
T5 sequence (whole entry): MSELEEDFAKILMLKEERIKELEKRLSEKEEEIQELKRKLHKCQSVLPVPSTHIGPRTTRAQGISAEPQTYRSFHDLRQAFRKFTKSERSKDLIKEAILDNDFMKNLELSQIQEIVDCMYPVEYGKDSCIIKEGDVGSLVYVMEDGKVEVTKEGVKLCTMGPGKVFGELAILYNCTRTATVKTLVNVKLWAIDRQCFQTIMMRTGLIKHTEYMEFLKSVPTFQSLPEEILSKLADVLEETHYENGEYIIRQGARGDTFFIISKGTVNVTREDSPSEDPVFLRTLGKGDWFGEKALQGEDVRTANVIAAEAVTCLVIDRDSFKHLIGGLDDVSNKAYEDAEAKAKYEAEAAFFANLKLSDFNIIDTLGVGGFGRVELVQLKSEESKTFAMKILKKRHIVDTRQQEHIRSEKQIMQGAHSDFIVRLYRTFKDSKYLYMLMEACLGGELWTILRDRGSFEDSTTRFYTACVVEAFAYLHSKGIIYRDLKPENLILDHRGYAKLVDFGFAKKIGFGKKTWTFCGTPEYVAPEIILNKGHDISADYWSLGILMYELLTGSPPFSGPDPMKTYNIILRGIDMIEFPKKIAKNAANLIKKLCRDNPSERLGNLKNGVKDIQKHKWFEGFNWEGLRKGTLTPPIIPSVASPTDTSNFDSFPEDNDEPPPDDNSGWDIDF
As to conditions: at 0.1 µM.

Experiment [15] deals with T5, cGMP-dependent protein kinase 1 (Homo sapiens). As to conditions: at 1 µM.
Experiment [16] deals with T6, cGMP-dependent protein kinase 2 (Homo sapiens) (UniProt Q13237).
T6 sequence (whole entry): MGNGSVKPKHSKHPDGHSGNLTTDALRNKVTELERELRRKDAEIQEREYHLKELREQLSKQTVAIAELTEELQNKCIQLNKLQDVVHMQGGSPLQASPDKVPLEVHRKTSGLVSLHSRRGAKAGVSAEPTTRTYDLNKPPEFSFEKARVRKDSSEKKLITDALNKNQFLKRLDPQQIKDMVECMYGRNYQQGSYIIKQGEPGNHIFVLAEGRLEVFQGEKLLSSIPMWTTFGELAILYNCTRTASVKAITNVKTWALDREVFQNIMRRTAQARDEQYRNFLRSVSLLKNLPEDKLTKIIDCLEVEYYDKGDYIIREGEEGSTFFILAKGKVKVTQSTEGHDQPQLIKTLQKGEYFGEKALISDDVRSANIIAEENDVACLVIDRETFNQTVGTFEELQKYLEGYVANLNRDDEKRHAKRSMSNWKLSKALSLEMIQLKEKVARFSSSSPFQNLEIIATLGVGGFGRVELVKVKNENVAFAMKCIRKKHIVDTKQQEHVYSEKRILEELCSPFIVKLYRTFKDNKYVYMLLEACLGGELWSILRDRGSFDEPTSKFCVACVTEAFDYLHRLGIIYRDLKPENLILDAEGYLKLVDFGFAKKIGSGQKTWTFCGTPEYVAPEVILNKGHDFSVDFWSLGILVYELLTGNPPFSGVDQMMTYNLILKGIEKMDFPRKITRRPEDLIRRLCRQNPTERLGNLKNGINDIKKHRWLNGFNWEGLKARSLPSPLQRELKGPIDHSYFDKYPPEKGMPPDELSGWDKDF
As to conditions: at 0.1 µM.

Experiment [17] has as its target T6, cGMP-dependent protein kinase 2 (Homo sapiens). The conditions noted are these: at 1 µM.
Experiment [18] has as its target T7, cAMP-dependent protein kinase catalytic subunit PRKX (Homo sapiens) (UniProt P51817).
T7 sequence (whole entry): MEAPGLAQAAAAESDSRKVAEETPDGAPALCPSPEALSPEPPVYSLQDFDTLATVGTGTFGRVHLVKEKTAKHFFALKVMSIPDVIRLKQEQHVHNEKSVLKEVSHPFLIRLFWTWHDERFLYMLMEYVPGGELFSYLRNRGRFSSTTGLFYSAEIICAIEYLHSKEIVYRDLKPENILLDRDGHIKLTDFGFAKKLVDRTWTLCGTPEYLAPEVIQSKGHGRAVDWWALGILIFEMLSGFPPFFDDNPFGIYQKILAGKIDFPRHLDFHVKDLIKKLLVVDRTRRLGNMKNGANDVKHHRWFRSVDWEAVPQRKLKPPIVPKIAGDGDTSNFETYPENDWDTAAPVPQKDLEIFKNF
The conditions noted are these: at 0.1 µM.

Experiment [19] has as its target T7, cAMP-dependent protein kinase catalytic subunit PRKX (Homo sapiens). The conditions noted are these: at 1 µM.
For experiment [20], the target named is Rho-associated protein kinase 1 (Homo sapiens) (UniProt Q13464). As to conditions: at 0.1 µM.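 Also: values are mean percent inhibition of ROCK1.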
Rho-associated protein kinase 1 (Homo sapiens), sequence (Q13464 2-1354 limits assumed): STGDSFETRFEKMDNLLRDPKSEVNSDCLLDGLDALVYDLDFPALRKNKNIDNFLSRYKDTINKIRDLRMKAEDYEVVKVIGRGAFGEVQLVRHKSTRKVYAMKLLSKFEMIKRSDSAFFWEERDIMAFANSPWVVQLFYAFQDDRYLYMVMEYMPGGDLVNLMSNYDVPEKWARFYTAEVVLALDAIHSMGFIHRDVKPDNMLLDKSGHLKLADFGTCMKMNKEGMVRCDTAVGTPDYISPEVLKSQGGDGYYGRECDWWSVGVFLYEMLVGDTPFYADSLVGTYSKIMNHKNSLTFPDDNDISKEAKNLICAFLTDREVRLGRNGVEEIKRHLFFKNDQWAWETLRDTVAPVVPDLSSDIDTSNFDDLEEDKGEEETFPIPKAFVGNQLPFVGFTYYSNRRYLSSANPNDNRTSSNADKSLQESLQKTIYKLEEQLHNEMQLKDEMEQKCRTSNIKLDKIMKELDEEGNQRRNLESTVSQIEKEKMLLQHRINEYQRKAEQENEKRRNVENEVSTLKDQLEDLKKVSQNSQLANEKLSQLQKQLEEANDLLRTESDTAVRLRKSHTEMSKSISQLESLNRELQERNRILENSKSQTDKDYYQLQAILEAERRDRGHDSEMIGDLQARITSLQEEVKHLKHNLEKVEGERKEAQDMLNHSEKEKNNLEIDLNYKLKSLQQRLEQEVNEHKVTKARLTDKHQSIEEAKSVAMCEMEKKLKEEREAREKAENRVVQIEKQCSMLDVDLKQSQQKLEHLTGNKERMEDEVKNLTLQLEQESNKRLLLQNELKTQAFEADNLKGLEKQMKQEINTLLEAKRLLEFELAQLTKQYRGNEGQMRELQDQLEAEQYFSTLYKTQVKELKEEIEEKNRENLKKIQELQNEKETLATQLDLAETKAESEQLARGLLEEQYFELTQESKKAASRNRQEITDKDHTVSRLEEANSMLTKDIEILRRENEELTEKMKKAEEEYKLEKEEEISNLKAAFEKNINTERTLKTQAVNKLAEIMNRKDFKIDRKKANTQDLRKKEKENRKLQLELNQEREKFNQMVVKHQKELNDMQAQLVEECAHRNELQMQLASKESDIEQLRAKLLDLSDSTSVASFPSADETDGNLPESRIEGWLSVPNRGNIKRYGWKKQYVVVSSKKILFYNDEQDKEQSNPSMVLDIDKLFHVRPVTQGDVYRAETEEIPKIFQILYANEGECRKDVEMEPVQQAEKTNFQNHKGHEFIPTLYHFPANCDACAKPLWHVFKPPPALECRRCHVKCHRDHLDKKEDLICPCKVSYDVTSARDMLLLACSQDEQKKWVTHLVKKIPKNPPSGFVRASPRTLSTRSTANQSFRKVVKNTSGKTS

On to `Cc1cccc2c1NC(=O)/C2=N\Nc1ccc(S(N)(=O)=O)cc1`, for which the inhibition in experiment [1] is -2.77%; in experiment [2], 1.18%; in experiment [3], 2.53%; in [4], 0.85%; in experiment [5] it was 0.4%; in experiment [6] it was 2.86%. The inhibition is 0.46% in experiment [7]; 2.89% in experiment [8]; 4.31% in experiment [9]; 2.72% in experiment [10]; 3.1% in experiment [11]; 3.5% in [12]. For the same compound, the inhibition in [13] turned out to be 3.85%; in experiment [14] it was 0.72%; in [15], 2.94%; in experiment [16] it was 3.15%; in experiment [17], 3.38%; in experiment [18], 1.15%. Moreover, the inhibition in experiment [19] was found to be 2.2%; in experiment [20] it was 1.31%.
For `N#Cc1c(NC(=O)CN2CCOCC2)sc2c1CCCC2`, the inhibition in experiment [1] came out at 4.29%; in [2] it was 1.29%; in experiment [3] it was 0.6%; in [4], 3.07%; in experiment [5] it was 3.7%; in experiment [6], 1.49%. In addition, the inhibition was 2.84% in experiment [7]; 3.69% in [8]; 6.16% in [9]; 3.86% in experiment [10]; 6.36% in experiment [11]; 4.08% in experiment [12]. Besides, the inhibition in experiment [13] was found to be 6.46%; in experiment [14] it was 3.2%; in experiment [15], 4.74%; in experiment [16], 2.59%; in experiment [17], 2.65%; in experiment [18], 2.18%. Moreover, the figures for the inhibition in experiment [19] and in [20] were 3.49% and 0.84%, respectively.

What is called inhibition is the change of the read-out against control, counted positive when it falls.

These data come from ChEMBL document CHEMBL1961873, “Compounds: GSK PKIS; Assays: Nanosyn kinase panel” (2012).
